Measured values as given in PubChem BioAssay (NCI).
The panel holds about 83,000 compounds, 20% with a hit somewhere; the sample as a whole holds those more often.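 96-well plates, one dose, 48 hours. Percent growth reported; active if below 10.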 Values without a mark were called inactive. Active and inactive are the calls of the source.

Tests used:
Experiment in all cases: NCI-60 one-dose screen, 48 h (100 = growth as untreated, 0 = no growth, -100 = all killed)
Details in all cases: 10 µM unless noted
[1] = system: SK-MEL-2 melanoma
[2] = system: EKVX NSCLC
[3] = system: SN12C renal
[4] = system: UO-31 renal
[5] = system: TK-10 renal
[6] = system: ACHN renal
[7] = system: CAKI-1 renal
[8] = system: A498 renal
[9] = system: CCRF-CEM leukemia
[10] = system: MOLT-4 leukemia

SMILES: CCCCc1ccc2nc(NC(=O)OC)[nH]c2c1
- growth [1]: 44.4%
- growth [2]: 60.3%
- growth [3]: 34.5%
- growth [4]: 36.1%
- growth [5]: 57.6%
- growth [6]: 39.2%
- growth [7]: 19.5%
- growth [8]: -5.63% (active)
- growth [9]: -15.5% (active)
- growth [10]: -18.9% (active)

SMILES: CCNc1ccc2ccccc2c1N=Nc1ccc(N=Nc2ccccc2)cc1
- growth [1]: 64.6%
- growth [2]: 98.5%
- growth [3]: 96%
- growth [4]: 71.1%
- growth [5]: 128%
- growth [6]: 95.2%
- growth [7]: 107%
- growth [8]: 137%
- growth [9]: 95.8%
- growth [10]: 82.2%

SMILES: C=C(c1ccc(N(C)C)cc1)c1ccc(N(C)C)cc1
- growth [1]: -8.02% (active)
- growth [2]: 6.55% (active)
- growth [3]: 1.84% (active)
- growth [4]: 28.8%
- growth [5]: 58.2%
- growth [6]: 36.1%
- growth [7]: 22.2%
- growth [8]: 78.8%
- growth [9]: -14.1% (active)
- growth [10]: 5.78% (active)

SMILES: O=C1Nc2ccccc2/C1=C\c1ccccc1O
- growth [1]: 107%
- growth [2]: 56.4%
- growth [3]: 92.5%
- growth [4]: 51.3%
- growth [5]: 124%
- growth [6]: 85.4%
- growth [7]: 88.6%
- growth [8]: 105%
- growth [10]: 74.6%

SMILES: Cn1c2ccccc2c2nnc(NCCCCO)nc21
- growth [1]: 108%
- growth [2]: 76.3%
- growth [3]: 94.3%
- growth [4]: 68.4%
- growth [5]: 123%
- growth [6]: 87.2%
- growth [7]: 66.4%
- growth [8]: 105%
- growth [10]: 97.7%

SMILES: CC(=O)C1C(=O)C(=O)N(c2cccc([N+](=O)[O-])c2)C1=O (stereo not given)
- growth [1]: 114%
- growth [2]: 108%
- growth [3]: 101%
- growth [4]: 105%
- growth [5]: 125%
- growth [6]: 104%
- growth [7]: 102%
- growth [8]: 79.2%
- growth [10]: 101%

SMILES: O=C1C=C[C@H](O)[C@@]2(CO)O[C@@H]12
- growth [1]: -12.4% (active)
- growth [2]: 72.4%
- growth [3]: 88.7%
- growth [4]: 48.1%
- growth [5]: 109%
- growth [6]: 76.7%
- growth [7]: 40%
- growth [8]: 101%
- growth [9]: -51% (active)
- growth [10]: 26.9%

SMILES: Nc1ccc(F)c(Cl)c1F
- growth [1]: 108%
- growth [2]: 107%
- growth [3]: 104%
- growth [4]: 98.7%
- growth [5]: 108%
- growth [6]: 106%
- growth [7]: 97.5%
- growth [8]: 95%
- growth [9]: 99.4%
- growth [10]: 108%

SMILES: S=CN1CCCCC1
- growth [1]: 124%
- growth [2]: 96.7%
- growth [3]: 103%
- growth [4]: 89.1%
- growth [5]: 110%
- growth [6]: 107%
- growth [7]: 97.2%
- growth [8]: 105%
- growth [9]: 110%
- growth [10]: 109%

SMILES: COc1ccc(Br)c(C=O)c1
- growth [1]: 104%
- growth [2]: 83.2%
- growth [3]: 63.9%
- growth [4]: 54.1%
- growth [5]: 83.7%
- growth [6]: 88.9%
- growth [7]: 63.9%
- growth [8]: 93.4%
- growth [9]: 2.55% (active)
- growth [10]: 18.9%

SMILES: C1CCc2onc(-c3noc4c3CCCCC4)c2CC1
- growth [1]: 120%
- growth [2]: 106%
- growth [3]: 95.6%
- growth [4]: 91.1%
- growth [5]: 108%
- growth [6]: 113%
- growth [7]: 95.6%
- growth [8]: 146%
- growth [9]: 99.3%
- growth [10]: 102%

SMILES: Nc1ccn(C2OC(CO)C(O)C2F)c(=O)n1 (stereo not given)
- growth [1]: 90.1%
- growth [2]: 96.4%
- growth [3]: 78.8%
- growth [4]: 76.8%
- growth [5]: 92.5%
- growth [6]: 62.1%
- growth [7]: 69.8%
- growth [8]: 88.5%
- growth [10]: -15.5% (active)

SMILES: O=C(Nc1ccc([N+](=O)[O-])cc1)C(=O)Nc1ccc([N+](=O)[O-])cc1
- growth [1]: 97%
- growth [2]: 103%
- growth [3]: 102%
- growth [4]: 89.1%
- growth [5]: 98.5%
- growth [6]: 107%
- growth [7]: 98.1%
- growth [8]: 100%
- growth [10]: 101%

SMILES: COC1OC(CO)C(OC)C(O)C1O (stereo not given)
- growth [1]: 111%
- growth [2]: 103%
- growth [3]: 104%
- growth [4]: 92.5%
- growth [5]: 110%
- growth [6]: 104%
- growth [7]: 105%
- growth [8]: 92.7%
- growth [9]: 102%
- growth [10]: 98.6%

SMILES: O=S(=O)(O)C(C(I)I)S(=O)(=O)O
- growth [1]: 109%
- growth [2]: 112%
- growth [3]: 110%
- growth [4]: 89.6%
- growth [5]: 111%
- growth [6]: 114%
- growth [7]: 100%
- growth [8]: 106%
- growth [9]: 105%
- growth [10]: 103%

SMILES: CN(C)c1ccc(/C=C/C(=O)c2ccc(NC(N)=O)cc2)cc1
- growth [1]: 103%
- growth [2]: 89.3%
- growth [3]: 93.3%
- growth [4]: 68.3%
- growth [5]: 97.7%
- growth [6]: 103%
- growth [7]: 87.8%
- growth [8]: 115%
- growth [10]: 91.7%

SMILES: CC1CCC(C(C)(C)[N+](C)(C)C)CC1 (stereo not given)
- growth [1]: 114%
- growth [2]: 96.6%
- growth [3]: 102%
- growth [4]: 94.8%
- growth [5]: 95.6%
- growth [6]: 105%
- growth [7]: 103%
- growth [8]: 86.8%
- growth [9]: 98.4%
- growth [10]: 101%

SMILES: CCOC(=O)c1ccc(NC(=O)Nc2nccs2)cc1
- growth [1]: -38.4% (active)
- growth [2]: 55.5%
- growth [3]: 24.7%
- growth [4]: 14.8%
- growth [5]: 31.6%
- growth [6]: 9.97% (active)
- growth [7]: 22.2%
- growth [8]: 7.68% (active)
- growth [9]: -0.276% (active)
- growth [10]: -2.7% (active)

SMILES: CNc1ccccc1C(N)=O
- growth [1]: 103%
- growth [2]: 98.4%
- growth [3]: 94.8%
- growth [4]: 75.5%
- growth [5]: 105%
- growth [6]: 97.1%
- growth [7]: 81.4%
- growth [8]: 121%
- growth [9]: 102%
- growth [10]: 117%

SMILES: CCN(CC)CCOC(=O)Nc1c(C(C)C)cccc1C(C)C
- growth [1]: 124%
- growth [2]: 106%
- growth [3]: 105%
- growth [4]: 83.1%
- growth [5]: 105%
- growth [6]: 105%
- growth [7]: 88.9%
- growth [8]: 118%
- growth [9]: 98.4%
- growth [10]: 105%

SMILES: CN(C)c1ccc2c(N(C)C)cc(N(C)C)nc2c1
- growth [1]: 143%
- growth [2]: 75.8%
- growth [3]: 83.1%
- growth [4]: 50.3%
- growth [5]: 104%
- growth [6]: 76.5%
- growth [7]: 68.6%
- growth [8]: 78.9%
- growth [10]: 80.3%

SMILES: C=CCS(C)(=O)=O
- growth [1]: 100%
- growth [2]: 91.3%
- growth [3]: 98.1%
- growth [4]: 90.3%
- growth [5]: 96.6%
- growth [6]: 102%
- growth [7]: 92.5%
- growth [8]: 105%
- growth [9]: 110%
- growth [10]: 109%

SMILES: NC(CSSCC(N)C(=O)O)C(=O)O (stereo not given)
- growth [1]: -8.58% (active)
- growth [2]: 21.9%
- growth [3]: -11.2% (active)
- growth [4]: 13.9%
- growth [5]: 20.4%
- growth [6]: -37.8% (active)
- growth [7]: 11.4%
- growth [8]: -7.36% (active)
- growth [9]: -10.1% (active)
- growth [10]: -9.51% (active)

SMILES: Nc1ncnc(Nc2ccccc2)n1
- growth [1]: 103%
- growth [2]: 122%
- growth [3]: 105%
- growth [4]: 86.5%
- growth [5]: 110%
- growth [6]: 113%
- growth [7]: 92.7%
- growth [8]: 128%
- growth [9]: 104%
- growth [10]: 96.2%

SMILES: Clc1ncnc2nc[nH]c12
- growth [1]: 118%
- growth [2]: 101%
- growth [3]: 93.4%
- growth [4]: 77.2%
- growth [5]: 107%
- growth [6]: 96.2%
- growth [7]: 108%
- growth [8]: 101%
- growth [9]: 103%
- growth [10]: 100%

SMILES: O=[N+]([O-])c1ccc2[nH]c(=S)n(/C=C(/c3ccc(Cl)cc3Cl)S(=O)(=O)Cc3ccc(Cl)cc3Cl)c2c1
- growth [1]: 102%
- growth [2]: 92.9%
- growth [3]: 94.6%
- growth [4]: 97.2%
- growth [5]: 101%
- growth [6]: 98.1%
- growth [7]: 97.4%
- growth [8]: 103%
- growth [10]: 98.3%

SMILES: CN(C)CCOC(=O)Nc1ccc(Cc2ccc(NC(=O)OCCN(C)C)cc2)cc1
- growth [1]: 101% [100 µM]
- growth [2]: 102% [100 µM]
- growth [3]: 97.5% [100 µM]
- growth [4]: 68.6% [100 µM]
- growth [5]: 124% [100 µM]
- growth [6]: 86.8% [100 µM]
- growth [7]: 73% [100 µM]
- growth [8]: 126% [100 µM]
- growth [9]: 51.3% [100 µM]
- growth [10]: 37.6% [100 µM]

SMILES: CC(C)Sc1ncnc2nc[nH]c12
- growth [1]: 108%
- growth [2]: 94.7%
- growth [3]: 96.7%
- growth [4]: 95.9%
- growth [5]: 116%
- growth [6]: 99.6%
- growth [7]: 101%
- growth [8]: 59.3%
- growth [9]: 111%
- growth [10]: 146%

SMILES: O=S(=O)(O)c1cccc2cccnc12
- growth [1]: 108%
- growth [2]: 110%
- growth [3]: 103%
- growth [4]: 76.8%
- growth [5]: 118%
- growth [6]: 111%
- growth [7]: 96.1%
- growth [8]: 104%
- growth [10]: 100%

SMILES: COc1cc(C(=O)NC(=S)NCc2ccncc2)cc(OC)c1OC
- growth [1]: 89.5%
- growth [2]: 99.4%
- growth [3]: 102%
- growth [4]: 77.4%
- growth [5]: 103%
- growth [6]: 94.2%
- growth [7]: 91.4%
- growth [9]: 99.5%
- growth [10]: 86.1%
